High-throughput results as filed in PubChem BioAssay.
This is a sample that favours compounds with a hit; in the whole collection about 3.9% have one here.
CR mimetic SO = caloric restriction mimetics inhibiting age-related superoxide in yeast; S. cerevisiae aged cells, superoxide DHE fluorescence; stronger effect = lower value; superoxide response (% of plate mean), % at 10 µM; actives 0.18% (n = 330,000);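 active means superoxide response under a set limit, about three screen SD below normal, cut at about 65% in these data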;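 further: yeast aged for seven days with compound at 30 °C before DHE staining; 100% = average MFI of all compound-treated wells on the plate with controls excluded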
AHR activator = human AHR activation | P35869 | AHR-responsive luciferase reporter cells, luminescence | activation, % at 5 µM | actives 2.5% (n = 320,000); in the data active means activation above about 47%;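 further: 0% = vehicle wells and 100% = reference agonist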
sPLA2-III inh = Inhibits HGIII-sPLA2 liposome hydrolysis, primary screen | Q9NZ20 | QFRET BODIPY PC-A2 liposome hydrolysis, fluorescence | inhibition, % at 12.2 µM | actives 0.56% (n = 370,000);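 active means inhibition above mean plus 3 SD of compounds lying within the high and low control bounds, cut at about 19% in these data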;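 further: 0% = median of test compound wells and 100% = no enzyme DMSO wells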
HIF act = HIF pathway transcriptional activation; actives 0.32% (n = 300,000); activation, % at 7.5 µM (by protocol); U2OS HRE-luciferase reporter, luminescence; normalized: DMSO 0%, desferrioxamine 100%; AID 1910;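 active means mean activation of at least 10% of the iron chelator positive control signal, with at least half of replicates also reaching 10%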
PLCg1 inh = blocks human PLC-gamma1 enzyme activity; actives 0.84% (n = 370,000); AID 720700; purified PLC-gamma1, fluorogenic substrate, fluorescence; inhibition, % at 12.2 µM; in the data active means inhibition above about 9.5%
PLC-beta3 inh = blocks human PLC-beta3 enzyme activity; Q01970; Purified PLC-beta3, fluorogenic substrate, fluorescence; inhibition, % at 12.2 µM; actives 0.18% (n = 370,000); in the data active means inhibition above about 11%;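 further: 0% = median of compound wells on plate and 100% = full blocker control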
Active calls of the source: *; . = no result shown.

SMILES	CR mimetic SO	AHR activator	sPLA2-III inh	HIF act	PLCg1 inh	PLC-beta3 inh
O=C1CC(c2ccccc2)CC(O)=C1C=Nc1ccc(Cl)cc1 (configuration not stated)	100	55*	-4	0	-3	-3
Cc1ccc(C(=O)Nc2ccccc2Oc2ccccc2)cc1[N+](=O)[O-]	103	74*	-4	1	7	-14
CC(C)(C)c1cc(NC(=O)C2(C)CCN2C(=O)C2(c3ccccc3)CC2)no1 (configuration not stated)	.	.	1	.	3	8
COc1ccc(NC(=O)CSc2nc(N)cc(=O)[nH]2)cc1S(=O)(=O)N1CCCCC1	.	.	-4	.	0	0
O=C(CC(c1ccccc1)c1ccccc1)Nc1ccc(Cl)cn1	112	3	-5	2	9.6*	3
CCOc1ccccc1NC(=O)NCc1cccnc1	82	84*	1	-2	1	-4
O=C(Nc1nccs1)c1cc(Cl)nc2ccccc12	118	68*	-4	0	1	-3
CCCCCc1cccc2[nH]cc(-c3ccccc3)c12	.	.	-8	.	-5	-8
COc1ccc2nc(C)cc(N/N=C/c3cccc(OC)c3O)c2c1	99	111*	-4	-3	-17	-21
N/C(=N\OC(=O)c1ccccc1Cl)c1ccccc1	90	54*	-2	-2	3	0
Cc1onc(-c2ccccc2)c1C(=O)NNC(=O)c1ccccc1	101	12	0	.	-2	-4
COc1cccc(CN2CCC2(C)C(=O)Nc2ccc(C)c(O)c2)c1F (configuration not stated)	.	.	1	.	0	-1
Cc1cc(NC(=O)CSc2nnc(C3CC3)n2-c2ccccc2)no1	86	48*	-1	0	4	3
NS(=O)(=O)c1ccc(CCNC(=O)CCCOc2ccccc2)cc1	102	0	5	0	1	-5
COc1cccc(-c2c(C(=O)N/N=C(\C)c3cccnc3)nnn2-c2nonc2N)c1	97	62*	-14	.	0	-6
COc1cccc(N2CCN(CC(=O)NCc3c(F)cccc3F)CC2)c1	.	.	5	.	-7	-3
CC[C@@]1(O)C(=O)OCc2c1cc1n(c2=O)Cc2cc3c(N)cccc3nc2-1	94	-6	4	17*	-107	-146
COc1cccc(-n2c(SCC(=O)N3CCCCC3)nc3c([nH]c4ccccc43)c2=O)c1	104	17	-1	0	1	3
O=[N+]([O-])c1ccccc1/C=C/C=N/Nc1nc(N2CCCCC2)nc(N2CCCCC2)n1	86	2	3	0	1	1
CC1(C(=O)NS(=O)(=O)c2ccccc2)CCN1C(=O)c1ccc(C2CCCCC2)cc1 (configuration not stated)	.	.	-5	.	-4	-3
CCCC/C=C1/[C@@H](CC)N(Cc2ccc(OC)cc2OC)C2=N[C@@H](c3ccccc3)CC(=O)N21	.	.	1	.	7	9
O=C(O)c1cccc(N2CCCC2=O)c1	91	-1	-1	47*	2	-1
CC(C)N=C(Nc1ccc(Cl)cc1)c1cccnc1	111	79*	6	0	-1	1
COc1ccc(N2C(=O)[C@@H]3[C@H](C2=O)[C@H]2c4ccccc4C=CN2[C@@H]3C(C)=O)cc1	99	51*	-1	.	-8	-13
O=C(C1CCCN(Cc2ccccc2F)C1)N1CCc2ccccc2C1 (configuration not stated)	100	-2	-3	108*	0	-4
SMILES	CR mimetic SO	AHR activator	sPLA2-III inh	HIF act	PLCg1 inh	PLC-beta3 inh
CC1(C)C(=O)N(c2ccccc2Cl)C(=O)c2ccccc21	93	-1	-3	2	-3	-4
CC(=O)Nc1ccc(-c2csc(N/N=C(/C)c3ccccc3)n2)cc1	83	0	6	2	-13	-20
O=C(Nc1nc2ncccn2c1-c1ccc(C(F)(F)F)cc1)c1ccc(F)cc1	.	.	1	.	-155	-209
O=CN1Cc2[nH]c3ccccc3c2N(c2ccc(Cl)cc2)C1=O	108	65*	-4	0	-13	-18
CC(C)OCCCNC(=O)Cn1ccc2cc(S(=O)(=O)N3CCCCC3)ccc21	111	1	6	0	-1	-2
CCOC(=O)Cn1c(-c2cccnc2Cl)nc2cc(Cl)c(Cl)cc21	103	0	-1	0	-6	-8
Nc1ccc2c(c1)Cc1cc(N)c(Cl)cc1-2	.	.	24*	.	-34	-57
CCC[C@H]1[C@@H](N(C)CC2CCCCC2)CC[C@@]23CCCN2C(=O)CCC[C@@H]13	.	.	0	.	4	-1
Nc1c(-c2ccccn2)cnn1-c1nc(-c2ccc(F)cc2)cs1	98	63*	-6	2	0	-6
Cc1cc(OCCn2ccnc2)ccc1C(C)C	94	64*	-19	1	-1	4
CCOC(=O)c1ccc(NC(=O)C2CCCN(c3cnccn3)C2)cc1 (configuration not stated)	74	63*	0	2	-34	-57
Cc1ccc(NC(=O)C2CCCN(c3cnccn3)C2)c(C)c1 (configuration not stated)	138	47*	9	0	-33	-49
CC1CC1C(=O)N1CCC(Oc2cccnc2)CC1 (configuration not stated)	.	.	-1	.	1	3
C[C@@H]1CN([C@@H](C)CO)C(=O)CCCn2cc(nn2)CO[C@H]1CN(C)S(=O)(=O)c1cccc(C#N)c1	.	.	7	.	4	2
Cc1cccc(NC(=S)N=Nc2c(O)[nH]c3ccccc23)c1	105	23	20*	3	11*	2
O=C(CNc1cccc2ccccc12)N/N=C/c1ccc([N+](=O)[O-])o1	137	65*	6	0	-3	-6
C#CCn1c(S(=O)(=O)Cc2ccccc2Cl)nc(-c2ccccc2)c1-c1ccccc1	114	-3	0	0	3	3
CCc1ccc(NC(=O)Cn2c(SC)nc3ccccc32)cc1	93	78*	-14	0	0	5
CCN(CC)c1ccc(C(=O)NC(=S)Nc2cc(S(=O)(=O)N3CCOCC3)ccc2-n2cncn2)cc1	106	2	-1	-2	-10	-2
CNc1ccc(C=C2C=Cc3ccccc32)cc1	.	.	25*	.	11*	7
